A selection: hits, their analogues and other compounds. The true share with any hit is near 3.6%.
DAT uptake mod – changed hDAT dopamine uptake under cocaine IC80, either direction, primary screen, cocaine antagonist project, cell-based, LLC-PK1 hDAT, [14C]-dopamine uptake, MLSMR | Sodium-dependent dopamine transporter (Homo sapiens), Q01959 | B-score at 10 µM | AID 449768, 2010 | 110,000 tested, 1.3% active | LLC-PK1 hDAT cells, [14C]-dopamine uptake with cocaine IC80; actives deviate in either direction;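 active means Z score or B-score, a plate-position-corrected score, falls beyond the plate's 99.7% confidence bounds, in either direction; inactive means both scores lie inside the 99.7% bounds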
Target sequence (Q01959 whole entry, looked up): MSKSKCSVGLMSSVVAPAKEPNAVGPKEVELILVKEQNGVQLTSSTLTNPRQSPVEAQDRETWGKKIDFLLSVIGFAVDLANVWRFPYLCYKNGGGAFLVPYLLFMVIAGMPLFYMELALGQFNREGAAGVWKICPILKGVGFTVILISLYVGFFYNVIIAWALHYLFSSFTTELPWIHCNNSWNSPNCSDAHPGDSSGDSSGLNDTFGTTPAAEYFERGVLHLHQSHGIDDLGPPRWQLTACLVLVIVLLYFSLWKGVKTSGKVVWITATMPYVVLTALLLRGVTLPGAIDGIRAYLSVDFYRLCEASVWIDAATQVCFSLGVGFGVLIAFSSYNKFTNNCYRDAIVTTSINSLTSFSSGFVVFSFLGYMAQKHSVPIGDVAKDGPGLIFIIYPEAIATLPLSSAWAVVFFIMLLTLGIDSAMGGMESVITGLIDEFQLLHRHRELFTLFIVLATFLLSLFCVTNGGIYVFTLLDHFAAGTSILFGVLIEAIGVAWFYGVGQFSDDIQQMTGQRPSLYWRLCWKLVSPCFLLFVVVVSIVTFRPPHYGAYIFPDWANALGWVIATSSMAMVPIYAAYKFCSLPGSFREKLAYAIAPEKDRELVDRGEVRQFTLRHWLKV
bCat KO growth – primary screen for growth suppressors in beta-catenin knockout HCT116 cells (colon tumor, human) | HCT116 beta-catenin knockout viability, CellTiter-Glo, 60 h; hits give low values | viability, % at 10 µM | 140,000 tested, 1.5% active;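 active means viability at or under a set limit, the compound median less 4 SD, cut at about 6% in these data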
HCT116 PTEN-null – growth suppression of PTEN-null HCT116, primary screen, cell-based, CellTiter-Glo. HCT116 PTEN-null viability, 60 h; hits give low values. viability, % at 10 µM. 140,000 tested, 1.2% active. AID 827, 2007;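 active means viability at or below a set limit, 4 SD under the median of all tested compounds, cut at about 3.7% in these data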;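 further: PTEN knockout HCT116 line with beta catenin targeted HCT116 as companion control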
WT yeast gro inh – growth inhibition of WT strain, primary screen, mitochondrial fusion inhibitor project, WT and mutant strains, chemical genetic. AID 1362, 2008. inhibition, % at 10 µM. 190,000 tested, 2.1% active. mitochondrial fusion phenotypic screen; in the data active means inhibition above about 58%; tested in S. cerevisiae
Numbers stand for hits; – = inactive; · = no result given.

SMILES | DAT uptake mod | bCat KO growth | HCT116 PTEN-null | WT yeast gro inh
CCOC(=O)N1CCN(C(=O)/C(=C/c2ccc(Cl)cc2)NC(=O)c2ccccc2)CC1 | · | · | · | –
Cc1cc2nc(-c3ccc(SCC(=O)NC(C)C)nc3)[nH]c2cc1C | · | · | · | –
CC(C)c1ccc(NC(=O)NC2CCN(CC(=O)Nc3cccc4ccccc34)CC2)cc1 | · | – | – | –
O=C(NCC1(c2ccccc2)CCCC1)C1(c2ccccc2)CCCC1 | – | – | – | 83
COc1ccc(OCC(=O)Nc2c3c(nn2C(C)(C)C)CSC3)cc1 | · | · | · | –
COC(=O)C1=CN(CCOC23CC4CC(CC(C4)C2)C3)C=C(C(=O)OC)C1c1ccsc1 | · | · | · | 68
CC12CCC(c3c(C(=O)O)nn(-c4ccc(F)cc4)c31)C2(C)C (centres undefined) | – | – | – | 59
COC(=O)CNC(=O)CNC(=O)c1nn(-c2ccc(OC)c(Cl)c2)c(=O)c2ccccc12 | · | – | – | 76
CSCCCNC(=O)c1ccc(OC2CCN(CCc3ccccc3)CC2)cc1 | · | · | · | –
c1ccc(Cn2cc(CSc3ccccc3)nn2)cc1 | – | · | · | ·
Cc1c(CNC(=O)C2CC2)c(-n2cccc2)n(Cc2ccccc2)c1C | · | · | · | –
CCn1cc(CNCc2cn(C)nc2-c2ccc(C3CCCCC3)cc2)cn1 | · | · | · | –
CCNC(=S)NNC(=O)c1cc(-c2cccc(OC)c2)nc2ccccc12 | · | – | – | –
CCOc1ccccc1-n1c(CN2CCN(C(=O)c3ccco3)CC2)nc2ccccc2c1=O | · | 3.6 | 2.5 | 70
COC(=O)c1ccc(COc2ccccc2/C=C(\C#N)C(=O)Nc2c(C)cccc2C)cc1 | · | 2.4 | 1.8 | –
Cc1c(Cl)cccc1NC(=S)NCc1cccs1 | · | – | – | –
Cc1nc2ccc(S(=O)(=O)Nc3ccc(-c4nc5cccnc5s4)cc3)cc2s1 | · | – | – | –
CCOc1ccc(C(=O)C[n+]2ccc(C(=O)NCc3ccccc3)cc2)cc1 | · | · | · | –
COc1cc2nc(C3CCC3)nc(N3CCN(c4ccccc4OC)CC3)c2cc1OC | · | – | – | 82.5
Cc1cccc(NC(=O)c2ccc(S(=O)(=O)N(C)C)cc2)c1 | 3.06 | – | – | –
CN(CC(=O)Nc1ccccc1-c1ccccc1)Cc1ccccc1Cl | · | · | · | 70.3
Cn1c(Oc2ccc3c(c2)OCO3)nc2c1c(=O)n(Cc1ccccc1)c(=O)n2C | – | – | – | 98
CCN1/C(=C/c2sc(-c3ccccc3C)c[n+]2C)Sc2ccccc21 | · | · | · | 77
Cc1ccc(CNCC(O)(c2ccc(F)cc2)c2ccc(F)cc2)cc1 | – | – | – | –
COCCNC(=O)CCCn1c(=O)c2cc(OC)c(OC)cc2n(CC(=O)c2ccccc2)c1=O | · | · | · | –
SMILES | DAT uptake mod | bCat KO growth | HCT116 PTEN-null | WT yeast gro inh
CCn1ccnc1CN(C)Cc1cn(-c2ccc(C)cc2)nc1-c1ccc(F)cc1 | · | · | · | –
S=C(Nc1ccccc1Oc1ccccc1)Nc1cccc(Cl)c1Cl | · | – | – | 64.9
COC(=O)c1ccc(COc2ccccc2/C=C(\C#N)C(=O)Nc2ccccc2C)cc1 | · | – | – | –
COC(=O)C1=C(C)N(c2ccc(Cl)c(Cl)c2)C(=O)C1 | – | 3.6 | 3.6 | –
CC1=CC(C)(C)N(S(=O)(=O)c2ccc(F)cc2)c2ccc(C)cc21 | – | – | – | 81
c1ccc2c(c1)ncn2-c1ncnc2sc3c(c12)CCCC3 | – | – | – | –
CCOc1ccc(N2C(=O)CS/C2=N/NC(=O)COc2ccc3ccccc3c2)cc1 | 2.37 | – | – | –
CCn1cc(C(=O)N2CCN(c3ccccc3F)CC2)c(=O)c2ccc(C)nc21 | · | · | · | –
CCOc1ccc2nc(N3C(=O)/C(=C/c4ccc(Cl)cc4)NC3=S)sc2c1 | · | – | – | –
Nc1cc(=O)nc(SCC(=O)NCc2ccccc2)n1CCc1ccccc1 | -5.1 | – | – | –
COc1ccccc1/C=N/NC(=Nc1ccc(C)cc1)c1nc2ccccc2s1 | – | – | – | –
COc1ccc(-n2nc(C(=O)NCC(=O)NCC3COc4ccccc4O3)c3ccccc3c2=O)cc1 (centres undefined) | · | · | · | –
CCCNC(=O)CCc1c(C)nc2nc(C)nn2c1C | · | · | · | –
Cc1sc(-n2c(C)cc(/C=C3\SC(=S)NC3=O)c2C)c(C#N)c1C | – | – | – | 77
Cc1nc2c(=O)n(C)c(=O)n(C)c2nc1Cl | · | 3.6 | – | 58
CCCCCCCCCc1nc2sc3c(c2c(=O)n1NC(=O)c1ccccc1[N+](=O)[O-])CC(C)(C)OC3 | · | – | – | 71.0
Cc1ccc(C(C)(C)C)c(OCCCn2ccnc2)c1 | · | – | – | 66
COc1ccccc1-c1cc(C(F)(F)F)nc(N2CCCC2)n1 | · | – | – | –
COc1cc(C=O)ccc1OC(=O)c1ccc(C(C)C)cc1 | · | · | · | –
Cc1cccc(N2CCN(C(=O)C34CC5CC(CC(C5)C3)C4)CC2)c1C | – | – | – | 88.0
COCc1cc(N2CCOCC2)nc(SCc2ccc(Cl)cc2)n1 | · | · | · | –
CCn1c(CNC(=O)COc2ccc(C(C)C)cc2)nnc1SCC(=O)Nc1ccccc1C(C)C | 2.4 | – | – | –
O=C(Nc1cccnc1)c1ccc(Cl)c(S(=O)(=O)N2CCc3ccccc32)c1 | · | · | · | 60
O=C1Oc2ccccc2C(=O)/C1=C/N1CCN(c2ccccc2F)CC1 | · | · | · | –
COc1ccc(S(=O)(=O)N2CCCOC2CNC(=O)C(=O)NCc2ccco2)cc1 (centres undefined) | · | · | · | –
SMILES | DAT uptake mod | bCat KO growth | HCT116 PTEN-null | WT yeast gro inh
Nc1nc(-c2ccc3c(c2)CCCC3)cs1 | – | – | – | 81
CCc1nc(N2CCN(C(=O)c3ccco3)CC2)c2oc3ccccc3c2n1 | 2.8 | – | – | –
O=C(Nc1ccccc1C(=O)NC(Cc1c[nH]c2ccccc12)C(=O)O)c1ccco1 (centres undefined) | – | – | – | –
O=C(Nc1cccc2ccccc12)c1ccc([N+](=O)[O-])s1 | · | 3.9 | 3.1 | –
N#Cc1ccc(OCC(O)CS(=O)(=O)c2ccccc2)cc1 (centres undefined) | · | · | · | –
COc1ccc(C)cc1NC(=O)c1ccoc1C | – | – | – | –
O=C(Oc1cc2oc(=O)c3c(c2cc1Cl)CCCC3)c1cccs1 | · | – | – | 70
CC(C)N1CCN(Cc2nc3c(s2)CCCC3)CC1CCO (centres undefined) | · | · | · | –
CCN1C/C(=C\c2cccc([N+](=O)[O-])c2)C(=O)/C(=C/c2cccc([N+](=O)[O-])c2)C1 | · | 1.6 | 1.4 | 65
CCn1cc(C(=O)OCC(=O)c2cc(C)n(-c3cccc(C(F)(F)F)c3)c2C)c(=O)c2ccc(C)nc21 | · | – | – | 68.2
CCOc1ccc2nc(NC(=O)c3ccoc3C)sc2c1 | – | – | – | 79
O=C(Nc1nnc(C2=COCCO2)o1)c1ccc(Cl)cc1 | · | – | – | 60.2
O=S(=O)(NC1CCCCC1Nc1ccccc1)c1ccccc1 (centres undefined) | · | – | – | –

Assay outcomes as filed in PubChem.
